The panel holds about 79,000 compounds, 15% with a hit somewhere; the sample as a whole holds those more often. Unmarked numbers belong to inactive results. Activity calls are given as the source filed them. Cut-off read from the data, not from the text of the source: active = growth inhibition above about 70%; inactive = the rest.
Assay: NCI Yeast Anticancer Drug Screen. Data for the mlh1 rad18 strain (AID 175)
Conditions: S. cerevisiae mlh1 rad18 strain growth inhibition; at 50.0 µM; hits give high values
Summary of the method: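 Genetically defined yeast (DNA repair-deficient) exposed to compounds; growth inhibition determined relative to vehicle.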

Structure (SMILES)	growth inhibition
CC(C)Cn1cnc2c(Cl)nc3ccccc3c21	-11.8%
COC(=O)c1nc(N)[nH]c(=O)c1CCCCCc1c(C(=O)OC)nc(N)[nH]c1=O	-17.6%
O=C(C(=O)N1CCc2ccccc21)c1c[nH]c2ccccc12	12.5%
CC(C)(N)C(=O)O	-6.85%
O=C(O)CCSc1ccc([N+](=O)[O-])cc1	52.6%
O=c1oc2ccc3ccccc3c2c2c1CCCCC2	-26.5%
Cc1cc(C)c(S(=O)(=O)ONC(=O)OC(C)(C)C)c(C)c1	-8.1%
O=C1CC2(CCCc3sccc32)C(=O)N1 (stereo not given)	-14.1%
CC1(c2cccc[n+]2Cc2ccccc2S(=O)(=O)[O-])OCCO1	-21.6%
CCCc1cc(-c2ccc(-c3cc(CCC)c(C=O)[nH]3)s2)[nH]c1C=O	-46.9%
CCOC(OCC)C(=O)NC(C)c1ccc(O)c(OC)c1 (stereo not given)	3.2%
CCCCCOC(=O)CC(CC(=O)OCCCCC)C(=O)OCCCCC	1.75%
CCOc1ccc(CCC(=O)O)cc1	12.1%
O=C(CC(=O)N1N=C(n2ccc3ccccc32)CC1c1ccccc1)Nc1ccccc1Cl (stereo not given)	5.45%
O=C1CSC(c2ccccc2Br)N1c1nncs1 (stereo not given)	7.75%
CC/C(CC(C)CC)=N\O (stereo not given)	-5.75%
CCn1c2ccc(C=O)cc2c2cc([N+](=O)[O-])ccc21	15.1%
CCOc1c(N=Nc2ccccc2C)c(C)nn1C(N)=S	23.1%
On1c(-c2ccccc2)c(-c2c(-c3ccccc3)n(O)c3ccccc23)c2ccccc21	15.8%
O=C1NC(=O)C(c2ccc(Cl)cc2)N1 (stereo not given)	-15.2%

Structure (SMILES)	growth inhibition
N#CC1(c2ccccc2)C(c2ccccc2)CC(O)(c2ccccc2)C(C(=O)c2ccccc2)C1c1ccccc1 (stereo not given)	-3.5%
C/C(Nc1ccc(Cl)cc1)=C1/CCOC1=O	-24.9%
CCOC(OCC)n1ncnc1NC(=S)NCc1ccccc1	-11.2%
Fc1ccc(CC(F)F)cc1	3.25%
CC(=O)N(C)c1ccc(N)cc1	36.5%
C#CCOC(=O)C(N)CC(N)=O (stereo not given)	-17.2%
CCN(CC)CCCn1cnc2ncccc2c1=O	-3.3%
COCc1ccccc1P(c1ccccc1COC)c1ccccc1COC	36%
COC(=O)C1=C(C(=O)OC)SC(=CC#CC=C2SC(C(=O)OC)=C(C(=O)OC)S2)S1	1.6%
ClC(=Nc1ccccc1)c1cc(Cl)ccn1	8.15%
COc1cccc(OC)c1NC(=O)NCCCl	14.4%
O=S(=O)(c1ccccc1)c1cccc2c[n+]3ccccc3cc12	24.9%
Cc1cc(Cl)c(O)c(-c2cc(-c3ccc([N+](=O)[O-])cc3)c3c(N)[nH]c(=O)nc3n2)c1	38%
Cc1ccccc1N(CC1CO1)CC1CO1 (stereo not given)	-3.25%
COc1ccc(CSc2nc3ccccc3nc2-c2cccs2)cc1	-54.8%
CCOc1ccc(NC(=O)C2=C(C)NC(C)=C(C(=O)Nc3ccc(OCC)cc3)C2c2ccc(O)c(OC)c2)cc1	-8.1%
CC(O)c1cc2c(s1)C(=O)c1sccc1C2=O (stereo not given)	91.2% (active)
Cn1cnc([N+](=O)[O-])c1C(=O)NCc1ccccc1	-9.05%
Cn1c([N+](=O)[O-])cnc1CN1CCN(CCO)CC1	3%
COC(=O)c1c(O)ccc(O)c1C(=O)OC	-21.6%
